Here are results for 53 compounds from ChEMBL document CHEMBL4513216, “Probing the Open Global Health Chemical Diversity Library for Multistage-Active Starting Points for Next-Generation Antimalarials” (ACS Infect Dis, 2020).

Among all 68,000 compounds or so, about 2,700 (4%) showed an effect of 50% or more. The entries come from a sample that favours strong results as a whole.

The test concerns Plasmodium berghei. The test can be described thus: Screen against P. berghei liver stage (PbLuc), transformed with Luciferase, at 2uM. Particulars: tested at 2 uM. The class given is functional, HepG2.
Consider `CC(C)CN(CC(O)c1ccc(F)cc1)C(=O)c1cnsn1` (stereo not drawn), for which the INHIBITION was -36.72%. The figure for `CC(N(C)Cc1nc2c(cnn2C)c(=O)[nH]1)C(C)(C)C` (stereo not drawn) is 62.46%; for `CN(C)c1nccc(-c2c[nH][nH]c2=O)n1` it is 3.97%; for `CN(CC1CCCC1)C(=O)c1cn(C)nc1-c1cccnc1` it is 32.67%. Under `Cc1nnc(NC(=O)NCc2ccc(OC3CCCC3)nc2)s1` stands 12.74%; under `Cc1n[nH]c(C2CN(C(=O)c3ccc4c(c3)COC4)CCO2)n1` (stereo not drawn), 67.28%. On to `CN(Cc1cnn(C)c1)C(=O)NCc1cc(Br)cs1`, for which the INHIBITION came to 31.78%. Under `Cc1cccc(CN2CC[C@H]3[C@H]2CCN3Cc2cnn(C)c2)n1` stands 46.68%. Under `Cc1nnc2n1CCN(CCOc1cccc(C#N)c1)C2` stands 33.82%; under `c1ccc(OCc2nnn3c2CN(c2ncccn2)CCC3)nc1`, -7.52%; under `Oc1cc(CNCCN2CCCCC2)nc2c(F)cccc12`, -6.77%.

On to `Cc1cc(-c2nn(C)c(Cl)c2CN2CCCCC(N)C2)no1` (stereo not drawn), for which the INHIBITION came out at 51.81%. The figure for `CSCc1cccc(NC(=O)N2CCC(N3CC=CC3)C2)c1` (stereo not drawn) is -18.09%; for `CCN1CC(COc2ccc(OC)cc2)Oc2ccncc2S1(=O)=O` (stereo not drawn) it is 18.99%. As to `Cc1cc(C)nc(N2CCOC(C)(C(=O)N(C)C)C2)n1` (stereo not drawn), the INHIBITION is recorded as 19%.

In the case of `CCC(CNC(=O)Cc1c(C)noc1C)N1CCCC1` (stereo not drawn), the INHIBITION is recorded as -15.63%. Under `COCc1csc(NC(=O)NCc2ccsc2)n1` stands -21.99%. The figure for `COc1ccc(CC(=O)N2CCCC(n3nc(C)cc3C)C2)cc1` (stereo not drawn) is 52.87%; for `CNC(=O)Nc1cc(-c2ccccc2C)nn1CCO` it is -3.51%. Under `CC(CCc1ccco1)NC(=O)Nc1cc(C(F)(F)F)c[nH]c1=O` (stereo not drawn) stands 57.95%. Turning to `Cc1nc(C2CCCN(C(=O)c3ccco3)C2)no1` (stereo not drawn), the INHIBITION was 51.32%.

In the case of `c1cnn(C2CN(Cc3nc(-c4ccsc4)no3)C2)c1`, the INHIBITION is -5.2%. Under `CN1CCN(c2ncc3c(=O)n(Cc4ccco4)ccc3n2)CC1` stands 59.01%; under `CCN1C(=O)CCCC12CCCN(C(=O)c1cnccn1)C2` (stereo not drawn), -41.21%. As for `COCCN1CC(Nc2nc(C3CCCC3)nc3c2cnn3C)CC1=O` (stereo not drawn), the INHIBITION worked out at 40.4%. As for `Cc1nn(C)c(Cl)c1C1CCCN1C(=O)c1cnccn1` (stereo not drawn), the INHIBITION came to 3.86%.

With `c1ccc2c(c1)N(CC1CCOC1)CC21CCN(c2cnccn2)CC1` (stereo not drawn), the INHIBITION worked out at -39.01%. The figure for `O=C(O)c1ccccc1-c1ccc(CN2CC(c3ccncn3)C2)o1` is -44.74%; for `CS(=O)(=O)N[C@@H]1CCO[C@]2(CCN(C(=O)c3cnccn3)C2)C1` it is 9.14%; for `CC(C)NC(=O)C1CCc2nnc(CNC(=O)C3CC3)n21` (stereo not drawn) it is 52.23%. The figure for `O=C(c1cnc(-c2cnccn2)s1)N1CCCC(n2cccn2)C1` (stereo not drawn) is 35.65%; for `CCc1nccn1CC(=O)N1C[C@@H]2CC[C@H]1CN(c1ncccn1)C2` it is -54.76%. Take `CCc1cnc(CN(C(C)=O)C2CCN(CCS(C)(=O)=O)C2)o1` (stereo not drawn): the INHIBITION was -9.62%. The figure for `O=C(c1ccoc1)N1CCC2(CC1)COC(COc1ccccn1)C2` (stereo not drawn) is 24.51%; for `Cc1cccc(C)c1OCCC(=O)N1CCC(c2nncn2C)CC1` it is -1.56%. Under `Cc1c(C(=O)NC(C)C)nnn1-c1cccc(C(F)(F)F)c1` stands -8.75%; under `Cc1cc(C)nc(NCCC(=O)NCCn2ccc3ccccc32)n1`, 50.94%. Consider `c1cnc(N2CCC(c3nccn3CC3CC3)CC2)nc1`, for which the INHIBITION is listed as 18.81%. The figure for `OCCOc1ccc(NCc2cc(F)cc3cccnc23)cn1` is 45.56%; for `CNc1cccc(C2CCCN(C(=O)c3cncs3)C2)n1` (stereo not drawn) it is -33.77%; for `Cc1nc(CN2CCCN(C(=O)c3c(C)oc(C)c3C)CC2)cs1` it is 59.54%. Under `COCCC1COC2(CCN(C(=O)c3cccnc3)CC2)C1` (stereo not drawn) stands 1.81%; under `COCC(=O)N1CCN(C(=O)c2cccs2)[C@@H](C(=O)OC)C1`, -19.02%; under `Cc1ccsc1CNC(=O)CSc1nnc[nH]1`, 5.98%. The figure for `COc1ccccc1C1CC(=O)Nc2nc(N3CCCCC3)sc21` (stereo not drawn) is -71.12%; for `CNC(=O)CN1CC[C@H]2CN(C(=O)c3ccc(C)cc3)C[C@H]2C1` it is 51.94%.

Take `CCc1c(C(=O)N2CC(C)OC(C)(C)C2)cnn1-c1ccccn1` (stereo not drawn): the INHIBITION is 24.23%. The figure for `c1cc(CN2CCC3(CC2)COC(COCC2CC2)C3)ccn1` (stereo not drawn) is 55.57%; for `CN1CCCN(C(=O)c2cccc(S(=O)(=O)NCC3(C)COC3)c2)CC1` it is -35.07%. With `Cn1cnc2c1CCN(Cc1csc(-c3ccccc3)n1)C2`, the INHIBITION is 6.3%. The figure for `CC(C)c1nc2c(n1C)CCN(CCS(=O)(=O)c1ccccc1)C2` is 18.35%; for `CC(C)Cc1nc(CSCC(=O)N2CCC(C)CC2)no1` it is -32.8%.

As to `O=C(C1CC1)N1CCC2(COCc3cnc(N4CCOCC4)nc32)C1` (stereo not drawn), the INHIBITION is reported as 29.95%.
